PubChem BioAssay

test: probe aNOTCH3 binding on compound microarray – biochemical, small-molecule microarray, 635/667 nm fluorescence, primary screen (AID 1120); conditions: higher = more signal;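 also: probe is a biotin-tagged antibody raised against NOTCH3 rather than NOTCH3 protein; score merges spot fluorescence near 667 nm with spot signal to noise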

Compound	composite z-score
C=CCN1C(=O)[C@@]2(Cc3ccccc31)N=C(c1ccc(OCCCO)cc1)O[C@H]2c1ccccc1	0.307
CN(C)CCCCCCNC(=O)[C@H]1C[C@H]2C(=O)N[C@@H](CCCCN)C(=O)N2[C@H]1c1cccc(OCCO)c1	1.95
COc1cc2c(cc1OC)CN(C(=O)[C@H]1[C@@H]3C(=O)O[C@@H](c4ccccc4)[C@@H](c4ccccc4)N3[C@@H](c3ccc(O)cc3)[C@]13C(=O)Nc1ccccc13)CC2	-0.0672
C=CC1(C(=O)OC)CC=C(C(=O)OC)CC1 (stereo unspecified)	-0.0077
CCCC=C(CCC)[C@@H](NC(=O)c1cccs1)c1ccc(C(F)(F)F)cc1	0.224
C=CCNC(=O)[C@@H]1[C@H]2C(=O)O[C@H](c3ccccc3)[C@H](c3ccccc3)N2[C@H](c2ccccc2OCCO)[C@@]12C(=O)N(C(=O)OCCOC)c1ccccc12	0.492
COC(=O)C[C@H]1O[C@]2(C(=O)N(C)c3ccccc32)[C@@H](C)[C@@H]1[Si](C)(C)F	-0.0584
C=CCOC(=O)[C@@H]1[C@H]2C(=O)O[C@H](c3ccccc3)[C@H](c3ccccc3)N2[C@H](c2ccc(OCCOC(=O)[C@@H]3C[C@@H]4C(=O)NCC(=O)N4[C@@H]3c3ccc(O)cc3)cc2)[C@@]12C(=O)Nc1ccc(I)cc12	-0.0879
COc1ccc(CCNC(=O)[C@@]2(C)c3ccccc3C(=O)N(C(C)C)[C@H]2c2ccc(CO)cc2)cc1	-0.0074
C=C(CC1([C@@H](NP(=O)(c2ccccc2)c2ccccc2)[C@H]2C[C@@H]2CCCC)CC1)c1ccccc1	0.335
COC(=O)[C@H](Cc1ccccc1)N1CC2=C[C@@H](C3CC3)n3c(=O)n(C)c(=O)n3[C@H]2[C@@H]1[C@@H](O)Cc1ccccc1	0.0562
C=C(/C(=C/C[C@H](OC(C)=O)c1ccc(CO)o1)c1cc(C(=O)OC)ccc1OC)C(C)C	-0.0328
[N-]=[N+]=Nc1ccccc1[C@H]1OC(c2ccc(OCCCO)cc2)=N[C@@]1(CCS(=O)(=O)c1ccccc1)C(N)=O	0.264
COc1cc2c(cc1OC)CN(C(=O)[C@@H]1[C@H]3C(=O)O[C@H](c4ccccc4)[C@H](c4ccccc4)N3[C@H](c3ccccc3OCCO)[C@@]13C(=O)Nc1ccc(C#CCCO)cc13)CC2	0.0556
C[N+](C)(C)CCCCNC(=O)[C@@H]1C[C@@H]2C(=O)N[C@@H](Cc3ccccc3)C(=O)N2[C@@H]1c1cccc(OCCO)c1	-0.217
COCCOC(=O)N1C(=O)[C@@]2(c3cc(C#CCC(C(=O)OC)C(=O)OC)ccc31)[C@H](C(=O)Nc1nc3ccccc3s1)[C@H]1C(=O)O[C@H](c3ccccc3)[C@H](c3ccccc3)N1[C@@H]2c1ccccc1OCCO	-0.0343
CCC[C@@H]1C[C@@]1(CCC)[C@@H](NS(=O)(=O)c1cccc2cccnc12)c1ccc(Cl)cc1	0.0496
C=CCNC(=O)[C@@H]1[C@H]2C(=O)O[C@H](c3ccccc3)[C@H](c3ccccc3)N2[C@H](c2ccc(O)cc2)[C@@]12C(=O)N(C(=O)OCCOC)c1ccc(C#CCNC(N)=O)cc12	-0.0247
COCCOC(=O)N1C(=O)[C@@]2(c3cc(C#CCCO)ccc31)[C@H](C(=O)N1CCCCCCC1)[C@H]1C(=O)O[C@H](c3ccccc3)[C@H](c3ccccc3)N1[C@@H]2c1ccc(OCCO)cc1	1.33
COC(=O)[C@@]1(CCC(=O)OC(C)(C)C)N=C(c2ccc(OCCCO)cc2)O[C@H]1c1ccccc1N=[N+]=[N-]	-0.076
CCCCCN1CC=CC23O[C@@H]4/C=C\CCC(C)OC(=O)C4[C@H]2C(=O)N(C(C)CO)[C@@H]3C1=O (stereo partly specified)	-0.127
Cc1ccc(S[C@]2(C(=O)NC3CC3)CC(=O)N(Cc3ccccc3)[C@@H]2c2ccc(CO)cc2I)cc1	-0.209
O=C1NC(=O)C2C1C=CC(C(O)c1cccs1)N2Nc1ccc(Cl)cc1Cl (stereo unspecified)	0.267
C=CCC(OC(C)=O)[C@@H]1[C@@H](N(Cc2ccc(-c3ccccc3)cc2)C(=O)c2cccc3ccccc23)c2cc(OCCCO)ccc2N1C(=O)c1ccc(-c2ccccc2)cc1 (stereo partly specified)	0.0897
CCOC(=O)C[C@H]1[C@H](OC(=O)c2ccc(C(=O)c3ccccc3)cc2)[C@@H](NC(=O)c2ccccc2)c2cc(OCCCO)ccc2N1C(=O)c1ccc2ccccc2n1	0.0561
COc1cc2c(cc1O)C(C1CC1)N(Cc1sc3ccccc3c1Cl)CC2 (stereo unspecified)	-0.152
